Pf Dd2 inh: blocks growth of Plasmodium falciparum Dd2 parasites; P. falciparum Dd2 growth, SYBR Green, 72 h; stronger effect = lower value; 94,000 compounds, 2.3% hits; activity change, % at 10 µM; AID 1159554; in the data active = activity change below about -80%
C diff growth: inhibitors of Clostridium difficile growth. Clostridium difficile clinical isolate growth, OD600, 24 h; stronger effect = lower value. growth activity, negative = inhibition, % at 16 µg/mL (by protocol). 86,000 compounds, 0.25% hits;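 active = mean growth activity at or below -80% and every replicate also at or below -80%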;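 note: 0% = DMSO wells and -100% = levofloxacin 16 µg/mL wells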
* hit, by the source's call; . = no result shown; ! = not active in a repeat. The list is not random: actives were taken first. Their share in the collection is about 2.3%.

SMILES	Pf Dd2 inh	C diff growth
COc1cccc(NC(=O)N(C)C[C@H]2Oc3cc(C#Cc4ccccc4)ccc3S(=O)(=O)N([C@H](C)CO)C[C@@H]2C)c1	-84*	1
CCNC(=O)C[C@@H]1CC[C@@H]2[C@H](COC[C@@H](O)CN2C(=O)Nc2ccc(C(F)(F)F)cc2)O1	16	-94*!
O=C(C[C@H]1CC[C@H]2[C@@H](COC[C@@H](O)CN2C(=O)Nc2ccc(Cl)c(Cl)c2)O1)NCc1ccc(Cl)cc1	1	-69
CNC[C@@H]1Oc2ccc(NS(=O)(=O)c3ccc(Cl)cc3)cc2C(=O)N([C@@H](C)CO)C[C@H]1C	16	8
Cc1cccc(S(=O)(=O)N(C)C[C@@H]2OCc3ccccc3-c3c(n(C)c4ccccc34)C(=O)N([C@@H](C)CO)C[C@@H]2C)c1	-86*	.
CNC[C@@H]1Oc2cc(C#Cc3ccc(OC)cc3)ccc2S(=O)(=O)N([C@@H](C)CO)C[C@H]1C	-85*	3
C[C@H]1CN([C@@H](C)CO)C(=O)Cc2cc(NC(=O)CCCCCC(=O)Nc3ccccc3N)ccc2O[C@H]1CN(C)Cc1ccc2c(c1)OCO2	-88*	-1
C[C@H]1CN([C@@H](C)CO)C(=O)c2c(c3ccccc3n2C)-c2ccccc2CO[C@@H]1CN(C)S(=O)(=O)c1cccc(C#N)c1	-30	1
C[C@H](CO)N1C[C@H](C)[C@@H](CN(C)S(=O)(=O)c2ccc(F)cc2)Oc2ccc(NC(=O)CCCN(C)C)cc2C1=O	15	-1
C[C@@H]1CN([C@@H](C)CO)C(=O)c2cc(NC(=O)Nc3ccc(C(F)(F)F)cc3)ccc2O[C@@H](C)CCCCO[C@H]1CN(C)C(=O)C1CCCCC1	-68	1
COc1ccc2c3c(n(C)c2c1)[C@H](CO)N(C)CC31CCN(CC2CC2)CC1	-77	6
C[C@@H]1CN([C@@H](C)CO)C(=O)c2cc(NC(=O)NC3CCCCC3)ccc2O[C@@H]1CN(C)Cc1ccc(-c2ccccc2)cc1	6	9
C[C@@H]1CN([C@@H](C)CO)S(=O)(=O)c2ccc(C#CC3CCCC3)cc2O[C@H]1CN(C)C	0	-1
O=C(C[C@@H]1CC[C@H]2[C@@H](COC[C@H](O)CN2Cc2nccs2)O1)N1CCC(Cc2ccccc2)CC1	.	48
C[C@H]1CCCCO[C@@H](CN(C)S(=O)(=O)c2ccccc2)[C@@H](C)CN([C@@H](C)CO)C(=O)c2cc(NS(=O)(=O)c3ccc(F)cc3)ccc2O1	-84*	-16
C[C@H]1CN([C@@H](C)CO)C(=O)c2cc(/C=C/c3ccccc3)cnc2O[C@@H]1CN(C)C(=O)c1cccc(F)c1	-83*	1
CCS(=O)(=O)N1CC2(C1)[C@@H](c1ccccc1)[C@H](CO)N2Cc1ccc(F)cc1	-83*	-1
C[C@@H]1CN([C@H](C)CO)C(=O)c2cc(-c3ccncc3)cnc2O[C@H]1CN(C)C(=O)Nc1ccc2c(c1)OCO2	-42	-3
O=C(Nc1ccc(-c2ccccc2)cc1)[C@@H]1[C@@H](CO)[C@@H]2Cn3c(cccc3=O)[C@@H]2N1CC1CCCCC1	-82*	1
CO[C@H]1CN(C)C(=O)c2cc(C#N)ccc2OCC[C@@H]2CC[C@H](OC)[C@@H](CN(C)C(=O)[C@H]1C)O2	.	-5
Cc1ccc(S(=O)(=O)Nc2cccc3c2O[C@H](CN(C)Cc2ccc(C(=O)Nc4ccccc4N)cc2)[C@@H](C)CN([C@H](C)CO)C3=O)cc1	-72	8
COc1ccc(CN2C[C@@H](C)[C@@H](OC)CN(C)C(=O)c3cc(NC(=O)c4nc5ccccc5s4)ccc3OC[C@H]2C)cc1	-79	.
COc1ccccc1C#Cc1ccc([C@H]2[C@@H](C#N)N(C(=O)C3CC3)[C@H]2CO)cc1	-85*	5
COc1ccc(C#Cc2ccc([C@H]3[C@H](CO)N4CCCCN(Cc5ccccc5F)C[C@@H]34)cc2)cc1	-80	-97*
COc1ccccc1C#Cc1ccc2c(c1)[C@H]1[C@H](CCN1C(=O)c1ccc(F)cc1)[C@H](CO)N2	12	-97*
SMILES	Pf Dd2 inh	C diff growth
C[C@H]1CN([C@@H](C)CO)C(=O)c2c(c3ccccc3n2C)-c2ccccc2CO[C@@H]1CN(C)S(=O)(=O)c1ccc(C#N)cc1	-73	.
COc1ccccc1NC(=O)Nc1ccc2c(c1)C(=O)N(C)C[C@@H](OC)[C@H](C)CN(Cc1ccccc1Cl)[C@H](C)CO2	-67	0
CN1C(=O)c2cc(NC(=O)C3CC3)ccc2OC[C@@H]2O[C@@H](CC(=O)NC3CCC3)CC[C@H]21	-19	-7
C[C@H](CO)N1C[C@H](C)[C@H](CN(C)S(=O)(=O)c2cccs2)OCCCC[C@H](C)Oc2ccc(NC(=O)Nc3ccc4c(c3)OCO4)cc2C1=O	-31	-4
C(=C\c1ccc(C2[C@@H]3CN(Cc4cccnc4)C[C@H]2N3)cc1)/c1ccccc1 (stereo partly drawn)	-90*	14
CCN1[C@@H]2c3ccc(/C=C/c4ccccc4)c(=O)n3C[C@H]1[C@H](CO)[C@H]2C(=O)NC1Cc2ccccc2C1	11	-22
CO[C@H]1CN(C)C(=O)c2ccc(NC(=O)Nc3ccc(C(F)(F)F)cc3)cc2OC[C@H](C)NC[C@H]1C	-90*	.
C[C@@H]1CCCCO[C@@H](CN(C)S(=O)(=O)c2ccccc2)[C@H](C)CN([C@H](C)CO)C(=O)c2cc(NC(=O)Nc3ccc(F)cc3)ccc2O1	-75	-1
CCCC(=O)Nc1ccc2c(c1)OC[C@@H](C)N(C(=O)C1CCCC1)C[C@@H](C)[C@H](OC)CN(C)C2=O	18	.
CCC(=O)N(C)C[C@@H]1Oc2cc(-c3ccccc3C)ccc2S(=O)(=O)N([C@H](C)CO)C[C@H]1C	-11	4
CCCNC(=O)[C@H]1[C@H](CO)[C@H]2Cn3c(ccc(-c4ccc(OC)cc4)c3=O)[C@@H]1N2CC	-20	3
CCNC(=O)[C@H]1[C@H](CO)[C@H]2Cn3c(ccc(-c4ccncc4)c3=O)[C@@H]1N2Cc1ccccc1	32	-1
CCCN(C)C[C@H]1Oc2ncc(-c3ccncc3)cc2C(=O)N([C@@H](C)CO)C[C@@H]1C	12	-4
COc1cccc(NC(=O)N(C)C[C@H]2Oc3cc(C#Cc4ccc(F)cc4)ccc3S(=O)(=O)N([C@@H](C)CO)C[C@@H]2C)c1	-57	3
C[C@@H]1CN([C@@H](C)CO)C(=O)c2cc(NC(=O)Nc3ccc4c(c3)OCO4)ccc2O[C@@H](C)CCCCO[C@H]1CN(C)Cc1ccc(Cl)c(Cl)c1	-59	5
C[C@@H]1CN([C@H](C)CO)C(=O)c2cccc(NC(=O)C3CCOCC3)c2O[C@H]1CN(C)Cc1ccc(Oc2ccccc2)cc1	-39	-2
CCCNC(=O)C[C@H]1CC[C@@H]2[C@H](COC[C@@H](O)CN2C(=O)c2cccnc2)O1	-4	4
COc1ccc(NC(=O)Nc2ccc3c(c2)C(=O)N([C@@H](C)CO)C[C@@H](C)[C@H](CN(C)S(=O)(=O)c2c(C)noc2C)OCCCC[C@@H](C)O3)cc1	-17	-2
C[C@@H]1CCCCO[C@@H](CN(C)Cc2ccc(C(F)(F)F)cc2)[C@H](C)CN([C@H](C)CO)C(=O)c2cc(NC(=O)CCC(F)(F)F)ccc2O1	-44	8
Cc1ccc(S(=O)(=O)N2C[C@@H]3N[C@H](C2)[C@@H]3c2ccc(-c3cccc(C)c3)cc2)cc1	-63	1

Bioassay records as filed in PubChem BioAssay.
